For test [1], the target named is Lysosomal acid glucosylceramidase (Homo sapiens) (UniProt P04062). Description: Glucocerebrosidase-p2 (AID 348; in the data active = potency below about 10 µM; note: potency is the fitted concentration of half-maximal effect). As to conditions: purified GBA, blue fluorogenic substrate, 40 min. In a few lines: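 Compounds titrated from 0.6 nM upwards against 0.2 nM enzyme in pH 5.9 citric acid/KH2PO4, taurocholate, tween-20; blue fluorogenic substrate 80 uM, 40 min room temperature, stopped and read Ex 365/Em 440 for AC50.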

Test [2] is described as follows: AP1 Signaling Pathway (AID 357).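 Note: ME-180 reporter cells stimulated with EGF at its EC50 level; % is set by controls: 0 for no effect and ±100 for the full control effect.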 As to conditions: ME-180 AP-1-bla reporter, EGF-induced, beta-lactamase ratio, 5 h; at 7.69 µM (top of the series) unless noted. The gist of the method: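 In this screen, ME-180 cells in Opti-MEM with 0.5% dialyzed FBS received EC50 EGF and compound titrations for 5 h. AP-1 reporter beta-lactamase was detected via CCF4 ratio, giving AC50 for positive and negative modulators.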

Test [3] concerns the target Cytochrome P450 1A2 (Homo sapiens) (UniProt P05177). Description: p450-cyp1a2 (AID 410; calls by dose curve; note: potency is the fitted concentration of half-maximal effect;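 for activity change, negative = inhibition: -100% = full effect of reference inhibitor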). The conditions noted are these: recombinant CYP1A2, luciferin-ME demethylation, luminescence; series mostly up to 11.4 µM. In a few lines:
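Luminescent readout of luciferin formed from Luciferin-ME by human CYP1A2; data normalized against complete inhibition by 57 uM furafylline. Enzyme 20nM, substrate 100uM at Km, 100mM KPO4 buffer, 60 min reaction at room temperature.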

Test [4] is described as follows: NFAT Signaling Pathway (AID 444).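 Note: carbachol stimulus at about its EC50 of 1 µM final; % is set by controls: 0 for no effect and ±100 for the full control effect.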 The conditions noted are these: Jurkat NFAT-bla M1, carbachol, beta-lactamase ratio, 5 h; at 7.69 µM (top of the series) unless noted. In a few lines: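 Jurkat cells with NFAT-driven β-lactamase reporter and co-expressed M1 receptor, stimulated with carbachol (final 1 uM, ~EC50), compound titration, 5 h at 37 °C. CCF4 loaded 1 h at RT; 460/530 nm ratio gave %activity and AC50.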

A short description of test [5]: Stat Signaling Pathway (AID 446).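 Note: ME-180 cervical cancer cells given 40 pM IL-6 alongside compound; SIE-controlled beta-lactamase reporter measured as 460/530 nm FRET emission ratio; % is set by controls: 0 for no effect and ±100 for the full control effect.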 The conditions noted are these: ME-180 SIE beta-lactamase reporter, IL-6 stimulated, 5 h; at 7.69 µM (top of the series) unless noted. In a few lines: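 ME-180 SIE-bla cells; overnight plating; cpd + IL-6 40 pM, 5 h, 37 C; LiveBLAzer 2.5 h RT; 460/530 nm emission ratio. Normalized to 300 pM IL-6 and 125 nM JAK inhibitor controls.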

The target in test [6] is Glucocorticoid receptor (Homo sapiens) (UniProt P04150). Description: GR-GFP Redistribution (AID 450;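 active = compounds whose dose series gives a full or clear partial fitted curve of increased nuclear translocation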; note: potency is the fitted concentration of half-maximal effect). As to conditions: U2OS GR-GFP nuclear translocation, laser cytometry, 2 h.
The target is the same in test [7]. Description: GR-EFC Redistribution (AID 451; calls by dose curve; note: potency is the fitted concentration of half-maximal effect). The conditions noted are these: CHO-K1 GR-EFC translocation, beta-gal luminescence, 2 h. The gist of the method:
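CHO-K1 cells expressing nuclear EA and GR-ED fragments of b-gal; compounds titrated up to 46 uM final, 2 h at 37 C. GR nuclear translocation read as complemented b-gal luminescence after 1 h RT detection.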

Test [8] has as its target Mitogen-activated protein kinase 10 (Mus musculus) (UniProt Q61831). In words: JNK3 AlphaScreen Assay (AID 530).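 Note: kinase came from lysate of stimulated human HepG2 cells; signal reports phosphorylation of biotinylated GST-cJun 1-79 at Ser73 with 10 µM ATP; % is set by controls: 0 for no effect and ±100 for the full control effect.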 The conditions noted are these: JNK3 lysate, c-Jun phosphorylation; series mostly up to 11.4 µM. In a few lines:
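Pre-activated (IL-1β/TNFα) JNK3 in HepG2 lysates phosphorylates biotin-GST-cJun(1-79), 10 uM ATP; anti-phospho-cJun(Ser73) AlphaScreen read at room temperature, pH 7.6 Tris buffer. Compounds pre-incubated 15 min as titrations.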
On the technique in general: Alpha assays give light when donor and acceptor beads are brought close together.

Test [9] has as its target 3',5'-cyclic-AMP phosphodiesterase 4B (Homo sapiens) (UniProt Q07343). Description: qHTS Assay for Inhibitors of PDE-IV (AID 607; active = well fitted activation curve with a large enough effect in the main read-out, with a control signal flat, not every such curve was filed as active; note: % of control where 0% means no effect). As to conditions: HEK293 ACTOne CNG channel cells, membrane potential fluorescence; series mostly up to 22.9 µM. The gist of the method:
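ACTOne HEK293 cells carry a modified cAMP-gated CNG channel and express endogenous PDE4; plated 1000 cells/well, compounds up to 22.9 uM final. Membrane-potential dye fluorescence (ex 535/em 590) was read; parental cells received 10 uM forskolin + 100 uM RO 20-1724.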
In general terms: qHTS replaces the single test concentration by a dilution series.

Test [10] deals with Cytochrome P450 3A4 (Homo sapiens) (UniProt P08684). Description: qHTS Assay for Inhibitors and Substrates of Cytochrome P450 3A4 (AID 884; active = well fitted curve in the direction sought with a large enough effect; an effect the other way counts as inactive or inconclusive; note: nearly all actives have a fitted effect of over 50% in size; note: potency is the fitted concentration of half-maximal effect). The conditions noted are these: recombinant CYP3A4, Luciferin-PPXE luminescence; series mostly up to 57.1 µM. The gist of the method: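 20 nM human CYP3A4 with 25 uM Luciferin-PPXE (at KM) in 200 mM KPO4, preincubated 10 min with compound; NADPH regeneration started a 60 min RT reaction. Luciferin detected by luminescence, normalized to 57 uM ketoconazole as full inhibition.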

Test [11] has the same target. Description: qHTS Assay for Activators of Cytochrome P450 3A4 (AID 885; active = well fitted curve in the direction sought with a large enough effect; an effect the other way counts as inactive or inconclusive; note: nearly all actives have a fitted effect of over 65% in size). The conditions noted are these: recombinant CYP3A4, Luciferin-PPXE luminescence, 60 min; series mostly up to 11.4 µM. The gist of the method: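 20nM CYP3A4 + 25uM Luciferin-PPXE (=KM), 200mM KPO4; cpd 10 min RT; NADPH regen, 60 min RT; stop w/ detection buffer, 20 min; luminescence. Normalized to 57 uM ketoconazole.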

The target in test [12] is Cytochrome P450 2C19 (Homo sapiens) (UniProt P33261). Description: qHTS Assay for Inhibitors and Substrates of Cytochrome P450 2C19 (AID 899; active = well fitted curve in the direction sought with a large enough effect; an effect the other way counts as inactive or inconclusive; note: nearly all actives have a fitted effect of over 60% in size; note: potency is the fitted concentration of half-maximal effect). The conditions noted are these: recombinant CYP2C19, luciferin-H EGE luminescence; series mostly up to 11.4 µM. The gist of the method:
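Luminescent read-out of luciferin formed from Luciferin-H EGE (10uM, equal to KM). Enzyme 5nM in 50mM KPO4; compound added, 10 min at 37C, then NADPH regenerating system for 60 min at 37C. Full inhibition defined by 57uM ketoconazole.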

The target of test [13] is Cytochrome P450 2C9 (Homo sapiens) (UniProt P11712). Description: qHTS Assay for Inhibitors and Substrates of Cytochrome P450 2C9 (AID 883; active = well fitted curve in the direction sought with a large enough effect; an effect the other way counts as inactive or inconclusive; note: % is set by controls: 0 for no effect and ±100 for the full control effect; nearly all actives have a fitted effect of over 60% in size). As to conditions: recombinant CYP2C9, luciferin-H luminescence, 60 min; series mostly up to 11.4 µM. The gist of the method:
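10nM CYP2C9 + 100uM Luciferin-H (=KM), 25mM KPO4; cpd 10 min 37C; NADPH regen, 60 min 37C; stop/detect with P450 Glo-Buffer 20 min; luminescence. Norm. to 57uM sulphaphenazole as full inhibition.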

For test [14], the target named is Cytochrome P450 2D6 (Homo sapiens) (UniProt P10635). In words: qHTS Assay for Inhibitors and Substrates of Cytochrome P450 2D6 (AID 891; active = well fitted curve in the direction sought with a large enough effect; an effect the other way counts as inactive or inconclusive;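 note: luciferin methyl ether substrate demethylated by CYP2D6 with NADPH regeneration; % is set by controls: 0 for no effect and ±100 for the full control effect; nearly all actives have a fitted effect of over 60% in size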). The conditions noted are these: recombinant CYP2D6, luciferin-ME EGE luminescence; series mostly up to 11.4 µM. In a few lines: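 Human CYP2D6 (5 nM) with 30 uM Luciferin-ME EGE (at Km) in 100 mM KPO4, compound preincubated 10 min, then NADPH regeneration system for 60 min at room temperature. Luciferin read by luminescence; normalized to 1.43 uM quinidine.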

Values without a mark were called inactive. Inconclusive results are not listed. Activity calls are given as the source filed them. Unless noted, calls come from the whole dose curve; as a rule, active = well fitted curve in either direction with a large enough effect (not every such curve was filed as active); inconclusive = small, poorly fitted or top-dose-only effect, or another doubt; inactive = flat fitted curve, though single readings scatter.

Cytochrome P450 2C19 (Homo sapiens), sequence (P33261 whole entry, looked up): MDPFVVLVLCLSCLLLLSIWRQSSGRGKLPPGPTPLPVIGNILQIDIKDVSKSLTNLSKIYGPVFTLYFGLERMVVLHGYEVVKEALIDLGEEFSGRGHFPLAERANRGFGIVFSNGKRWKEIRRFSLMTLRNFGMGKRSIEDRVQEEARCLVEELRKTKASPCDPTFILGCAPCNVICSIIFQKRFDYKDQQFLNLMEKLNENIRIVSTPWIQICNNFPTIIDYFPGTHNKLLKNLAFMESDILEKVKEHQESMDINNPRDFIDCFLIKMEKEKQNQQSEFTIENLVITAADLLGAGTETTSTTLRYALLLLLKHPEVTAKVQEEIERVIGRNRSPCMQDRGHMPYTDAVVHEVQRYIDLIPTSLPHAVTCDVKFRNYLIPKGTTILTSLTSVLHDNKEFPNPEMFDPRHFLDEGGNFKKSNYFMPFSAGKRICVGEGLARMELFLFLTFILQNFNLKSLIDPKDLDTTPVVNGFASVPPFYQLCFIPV
Cytochrome P450 1A2 (Homo sapiens), sequence (P05177 whole entry, looked up): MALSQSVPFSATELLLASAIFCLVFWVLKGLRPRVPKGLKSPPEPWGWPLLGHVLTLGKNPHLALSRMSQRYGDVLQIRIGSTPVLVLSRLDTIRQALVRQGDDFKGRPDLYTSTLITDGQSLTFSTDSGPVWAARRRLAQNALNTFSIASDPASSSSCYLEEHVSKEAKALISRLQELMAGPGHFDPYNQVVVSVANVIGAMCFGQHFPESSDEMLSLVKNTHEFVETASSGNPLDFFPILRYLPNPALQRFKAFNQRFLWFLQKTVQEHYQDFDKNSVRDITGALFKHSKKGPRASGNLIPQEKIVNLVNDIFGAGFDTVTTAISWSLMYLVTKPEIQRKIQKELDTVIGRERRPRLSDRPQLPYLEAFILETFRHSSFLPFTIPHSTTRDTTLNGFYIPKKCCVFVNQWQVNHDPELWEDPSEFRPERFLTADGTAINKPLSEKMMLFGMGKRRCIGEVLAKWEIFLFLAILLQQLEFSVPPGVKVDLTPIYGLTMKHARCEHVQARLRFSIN
Glucocorticoid receptor (Homo sapiens), sequence (P04150 whole entry, looked up): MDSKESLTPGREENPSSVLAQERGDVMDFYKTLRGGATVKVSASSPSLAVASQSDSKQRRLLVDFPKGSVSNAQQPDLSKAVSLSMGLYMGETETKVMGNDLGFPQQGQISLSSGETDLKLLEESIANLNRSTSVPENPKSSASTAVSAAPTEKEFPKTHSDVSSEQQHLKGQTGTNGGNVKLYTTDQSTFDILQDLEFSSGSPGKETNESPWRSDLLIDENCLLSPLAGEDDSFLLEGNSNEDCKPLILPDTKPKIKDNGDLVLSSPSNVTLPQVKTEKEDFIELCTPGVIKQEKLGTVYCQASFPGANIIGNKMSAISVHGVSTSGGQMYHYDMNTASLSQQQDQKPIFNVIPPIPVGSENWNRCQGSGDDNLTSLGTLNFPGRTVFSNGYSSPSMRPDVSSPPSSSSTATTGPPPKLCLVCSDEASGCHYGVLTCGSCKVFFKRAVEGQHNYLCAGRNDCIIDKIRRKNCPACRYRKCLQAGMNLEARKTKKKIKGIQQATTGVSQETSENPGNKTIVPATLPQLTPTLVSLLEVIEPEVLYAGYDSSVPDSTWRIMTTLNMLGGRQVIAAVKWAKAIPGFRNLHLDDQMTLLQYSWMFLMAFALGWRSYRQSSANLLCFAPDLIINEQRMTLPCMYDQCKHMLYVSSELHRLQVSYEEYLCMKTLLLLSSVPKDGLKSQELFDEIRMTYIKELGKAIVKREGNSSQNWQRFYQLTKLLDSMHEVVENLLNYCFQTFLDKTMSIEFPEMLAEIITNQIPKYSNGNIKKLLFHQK
3',5'-cyclic-AMP phosphodiesterase 4B (Homo sapiens), sequence (Q07343 whole entry, looked up): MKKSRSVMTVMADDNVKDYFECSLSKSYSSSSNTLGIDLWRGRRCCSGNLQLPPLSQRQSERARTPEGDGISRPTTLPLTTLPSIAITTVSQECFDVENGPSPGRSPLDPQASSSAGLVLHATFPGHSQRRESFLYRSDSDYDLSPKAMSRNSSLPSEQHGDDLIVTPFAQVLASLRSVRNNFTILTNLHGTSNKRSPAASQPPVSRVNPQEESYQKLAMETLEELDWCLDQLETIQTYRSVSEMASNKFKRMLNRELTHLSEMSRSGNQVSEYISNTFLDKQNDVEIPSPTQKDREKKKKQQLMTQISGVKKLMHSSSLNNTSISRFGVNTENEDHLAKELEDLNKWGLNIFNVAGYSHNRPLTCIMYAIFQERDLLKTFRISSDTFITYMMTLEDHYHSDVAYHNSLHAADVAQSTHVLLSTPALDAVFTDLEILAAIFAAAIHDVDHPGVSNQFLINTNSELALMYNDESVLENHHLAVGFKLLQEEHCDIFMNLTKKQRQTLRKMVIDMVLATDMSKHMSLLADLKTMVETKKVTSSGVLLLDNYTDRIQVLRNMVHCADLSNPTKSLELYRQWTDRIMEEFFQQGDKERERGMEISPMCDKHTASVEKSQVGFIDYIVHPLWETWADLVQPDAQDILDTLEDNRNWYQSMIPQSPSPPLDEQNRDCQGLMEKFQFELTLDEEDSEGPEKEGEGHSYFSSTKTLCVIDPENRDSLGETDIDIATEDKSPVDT
Cytochrome P450 3A4 (Homo sapiens), sequence (P08684 whole entry, looked up): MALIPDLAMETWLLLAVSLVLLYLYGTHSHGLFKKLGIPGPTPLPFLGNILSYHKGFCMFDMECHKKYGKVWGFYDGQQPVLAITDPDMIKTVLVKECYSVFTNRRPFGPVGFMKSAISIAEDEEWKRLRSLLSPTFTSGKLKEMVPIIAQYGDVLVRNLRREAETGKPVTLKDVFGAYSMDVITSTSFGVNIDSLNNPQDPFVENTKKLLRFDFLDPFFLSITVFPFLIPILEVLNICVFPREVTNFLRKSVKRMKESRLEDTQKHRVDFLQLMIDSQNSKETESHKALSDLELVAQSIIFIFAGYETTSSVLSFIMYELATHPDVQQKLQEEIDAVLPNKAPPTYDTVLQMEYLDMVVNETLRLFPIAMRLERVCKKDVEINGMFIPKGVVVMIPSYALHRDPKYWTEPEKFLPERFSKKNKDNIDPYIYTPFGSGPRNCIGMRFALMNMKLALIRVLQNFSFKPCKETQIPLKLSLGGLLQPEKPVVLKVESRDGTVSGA
Lysosomal acid glucosylceramidase (Homo sapiens), sequence (P04062 whole entry, looked up): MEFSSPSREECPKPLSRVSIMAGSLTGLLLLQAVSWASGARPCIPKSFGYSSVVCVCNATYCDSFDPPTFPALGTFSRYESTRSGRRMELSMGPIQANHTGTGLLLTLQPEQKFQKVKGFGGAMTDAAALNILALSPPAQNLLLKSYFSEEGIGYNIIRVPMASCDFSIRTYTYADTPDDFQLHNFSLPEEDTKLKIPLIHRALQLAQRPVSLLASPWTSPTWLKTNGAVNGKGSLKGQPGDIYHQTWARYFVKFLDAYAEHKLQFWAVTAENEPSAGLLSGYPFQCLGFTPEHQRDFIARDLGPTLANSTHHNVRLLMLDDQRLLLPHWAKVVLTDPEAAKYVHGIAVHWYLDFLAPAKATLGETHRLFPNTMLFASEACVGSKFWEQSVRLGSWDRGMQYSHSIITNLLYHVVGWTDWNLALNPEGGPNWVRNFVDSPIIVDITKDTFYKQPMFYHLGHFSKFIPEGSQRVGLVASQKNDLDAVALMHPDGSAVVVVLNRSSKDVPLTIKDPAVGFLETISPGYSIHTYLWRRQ
Cytochrome P450 2C9 (Homo sapiens), sequence (P11712 whole entry, looked up): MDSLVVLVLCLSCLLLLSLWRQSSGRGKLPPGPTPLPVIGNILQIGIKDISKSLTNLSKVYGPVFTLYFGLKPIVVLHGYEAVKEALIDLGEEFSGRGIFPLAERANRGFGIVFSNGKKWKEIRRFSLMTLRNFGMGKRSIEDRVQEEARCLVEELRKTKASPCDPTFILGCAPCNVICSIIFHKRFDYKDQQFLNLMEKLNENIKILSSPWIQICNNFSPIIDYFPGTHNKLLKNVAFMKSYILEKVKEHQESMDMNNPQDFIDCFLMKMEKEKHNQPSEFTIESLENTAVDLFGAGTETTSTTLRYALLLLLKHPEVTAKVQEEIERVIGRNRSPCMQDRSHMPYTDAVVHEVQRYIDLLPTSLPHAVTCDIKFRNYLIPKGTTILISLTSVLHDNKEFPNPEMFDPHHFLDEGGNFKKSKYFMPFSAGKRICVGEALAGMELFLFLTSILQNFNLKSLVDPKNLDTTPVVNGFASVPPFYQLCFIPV
Cytochrome P450 2D6 (Homo sapiens), sequence (P10635 whole entry, looked up): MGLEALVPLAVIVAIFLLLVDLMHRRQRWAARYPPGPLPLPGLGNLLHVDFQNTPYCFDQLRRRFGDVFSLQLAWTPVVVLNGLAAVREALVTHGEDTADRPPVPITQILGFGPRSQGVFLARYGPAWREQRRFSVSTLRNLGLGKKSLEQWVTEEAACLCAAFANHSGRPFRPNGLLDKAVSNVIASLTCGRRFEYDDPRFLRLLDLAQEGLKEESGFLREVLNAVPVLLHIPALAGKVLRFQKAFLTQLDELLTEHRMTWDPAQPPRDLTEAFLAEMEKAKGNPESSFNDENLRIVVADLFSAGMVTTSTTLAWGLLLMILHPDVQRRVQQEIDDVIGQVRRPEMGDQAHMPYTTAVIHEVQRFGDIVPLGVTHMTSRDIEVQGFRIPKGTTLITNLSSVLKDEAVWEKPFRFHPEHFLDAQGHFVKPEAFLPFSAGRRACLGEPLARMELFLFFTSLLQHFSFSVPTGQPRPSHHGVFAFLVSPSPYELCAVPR

On to `CC(C)CO[C@H](c1ccc2c(c1)OCO2)[C@H](C)Br`, for which the Potency was over 11.4 µM in [1]; 0.631 µM (active) in test [3]; over 46 µM in test [6]; over 9.22 µM in [7]; 3.16 µM (active) in test [10]; 0.0631 µM (active) in test [12]. Moreover, the activity change, negative = inhibition in [2] is -13.4%; in test [4], -8.77%. The activity, negative = inhibition in test [5] was 7%. The Potency result in [8], in [9] and in test [11] was “inactive” throughout.
In the case of `CC(=O)Nc1ccc2c(c1)C(=Nc1ccc(C(=O)O)cc1)c1ccccc1-2`, the Potency was over 11.4 µM in test [1], 0.316 µM (active) in [3], over 46 µM in test [6] and over 9.22 µM in [7]. For the same molecule, the figures for the activity change, negative = inhibition in test [2] and in test [4] were 2.47% and 27.4%, respectively. The activity, negative = inhibition in test [5] is 4.14%. Besides, the Potency entry in test [8], in test [9] and in test [11] was “inactive” each time.
With `Nc1nc(SCCc2ccccc2)c2[nH]cnc2n1`, the Potency in test [1] is over 11.4 µM; in [3] it was 3.16 µM (active); in [6], over 46 µM; in [7] it was over 9.22 µM; in test [10] it was 2.51 µM (active); in test [12] it was 0.631 µM (active). In addition, the results for the activity change, negative = inhibition in test [2] and in test [4] were -4.07% and 15.6%, respectively. Further, the activity, negative = inhibition in [5] is -1.34%. The Potency result in [8], in test [9] and in test [11] was “inactive” throughout.
Turning to `c1ccc(CSc2nnc3c4ccccc4c4ccccc4c3n2)cc1`, the Potency is over 11.4 µM in [1], 0.2 µM (active) in test [3], over 46 µM in [6] and over 9.22 µM in [7]. In addition, the results for the activity change, negative = inhibition in test [2] and in test [4] were 6.19% and -12.6%, respectively. Besides, the activity, negative = inhibition in test [5] was 1.88%. For the same molecule, the Potency result in [8], in test [9] and in test [11] was “inactive” in each case.
Consider `COc1ccc2c(Cl)cc(NC(=S)Nc3ccccc3)nc2c1`, for which the Potency is 10.6 µM in test [1], 0.398 µM (active) in test [3], over 46 µM in [6] and over 9.22 µM in test [7]. In addition, the activity change, negative = inhibition in test [2] was 9.58%; in test [4] it was 12.1%; in test [10] it was 67.2% [at 11.4 µM]. The activity, negative = inhibition in test [5] is 2.27%. The Potency result in test [8] and in [9] was “inactive” throughout.
As to `CN(C)CCNCCN`, the Potency is over 11.4 µM in test [1], over 46 µM in [6] and over 9.22 µM in test [7]. In addition, the results for the activity change, negative = inhibition in test [2] and in [4] were 9.73% and 16.1%, respectively. The Potency entry in [3], in [8], in [9], in test [13] and in [12] was “inactive” in each case. Besides, the activity, negative = inhibition in test [5] was 4.92%.
Consider `O=C1CNCCCN2CCN(CCCNCC(=O)Nc3ccc(cc3)S(=O)(=O)c3ccc(cc3)NC(=O)CNCCCN3CCN(CCCNCC(=O)Nc4ccc(cc4)S(=O)(=O)c4ccc(cc4)N1)CC3)CC2`, for which the Potency in test [1] is over 11.4 µM; in [6], over 46 µM; in test [7] it was over 9.22 µM. For the same molecule, the activity change, negative = inhibition was -2.18% in [2] and 13.1% in test [4]. The Potency result in test [3], in [8], in [9], in test [13], in [14] and in test [12] was “inactive” throughout. In addition, the activity, negative = inhibition in test [5] was -11%.

The record behind these values is PubChem BioAssay (NCATS).
